Sampled rows, rich in hits. Any-hit rate of the full collection: about 17%.
ClpP mod = qHTS Assay for Activators of ClpP | ATP-dependent Clp protease proteolytic subunit (Bacillus subtilis (strain 168)), P80244 | purified B. subtilis ClpP, FRET peptide cleavage, 20 min | Potency, µM (doses to about 57.5 µM), inactives show at the highest dose activity change, negative = active | 340,000 tested, 1.9% active | AID 651965, 2013; active = well fitted falling curve with a large enough effect; inconclusive = small, poorly fitted or top-dose-only effect; inactive = no such curve, though single readings can be large or run the other way; also: the source files actives as falling curves though it sought activators and does not explain the sign; nearly all actives have a fitted effect of over 65% in size
Target sequence (P80244 whole entry, looked up): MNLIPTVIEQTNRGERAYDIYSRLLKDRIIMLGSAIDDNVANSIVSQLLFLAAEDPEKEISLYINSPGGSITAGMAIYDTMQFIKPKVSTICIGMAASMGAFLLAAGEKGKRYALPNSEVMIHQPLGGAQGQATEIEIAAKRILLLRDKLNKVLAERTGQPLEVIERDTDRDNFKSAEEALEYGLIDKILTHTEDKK
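ClpP 10 microg/mL final, pH 8 Tris/KCl buffer with BSA, glycerol, Tween-20; compound pinned in; FRET-FV substrate; RT 20 min; Ex320/Em430; ΔFRET vs ADEP 5.8 microM, DMSO, no enzyme.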
TDP1 block = qHTS Assay for Inhibitors of Tyrosyl-DNA Phosphodiesterase (TDP1); recombinant TDP1, AlphaScreen DNA substrate cleavage; Potency, µM (series often up to 130 µM), inactives show at the highest dose activity change, negative = inhibition, usual class: inhibitors; 350,000 tested, 0.28% active; AID 485290, 2010; also: % is scaled to controls: 0 for no effect and ±100 for the full control effect; nearly all actives have a fitted effect of over 40% in size
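Signal: AlphaScreen proximity between streptavidin donor and anti-FITC acceptor beads on intact substrate. Reaction: Tdp1 1 nM, substrate 15 nM final, 5 min RT after 15 min compound preincubation.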
TDP1 cell noCPT = qHTS for Inhibitors of human tyrosyl-DNA phosphodiesterase 1 (TDP1): qHTS in cells in absence of CPT. DT40 Tdp1-/- hTDP1 cells, no CPT, ATP luminescence, 48 h. Potency, µM (titrated, usually from 46.2 µM), inactives show top-dose activity change, negative = growth inhibition, most hits filed as inhibitors. 420,000 tested, 15% active. AID 686978, 2013; also: % is scaled to controls: 0 for no effect and ±100 for the full control effect; nearly all actives have a fitted effect of over 55% in size
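Luminescent ATP content (CellTiter-Glo) served as the growth readout. Knockout chicken DT40 cells expressing human TDP1 were exposed to compounds without camptothecin for a minimum 48 hr at 37 °C.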
DT40 TDP1 CPT = qHTS for Inhibitors of human tyrosyl-DNA phosphodiesterase 1 (TDP1): qHTS in cells in presence of CPT. AID 686979, 2013. 420,000 tested, 12% active. chicken DT40 Tdp1-/-;hTDP1 cells + 20 nM CPT, ATP luminescence, 48 h. Potency, µM (series often up to 46.2 µM), for the others: at the highest dose activity change, negative = growth inhibition, hits mostly inhibitors; also: % is scaled to controls: 0 for no effect and ±100 for the full control effect; nearly all actives have a fitted effect of over 55% in size
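Chicken DT40 Tdp1-/- cells complemented with human TDP1, 400 cells/well, exposed to compounds plus 20 nM camptothecin for at least 48 h at 37 C; viability read as ATP content by CellTiter-Glo luminescence.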
Active calls of the source: *; u = inconclusive; x = no result shown; ! = a repeat was not active; [ ] = another dose, or the depositor's remark. Unless noted, calls follow the shape of the dose curve; as a rule, active = well fitted curve in the direction sought with a large enough effect; inconclusive = small, poorly fitted or top-dose-only effect, or another doubt; inactive = no such curve, though single readings can be large; an effect the other way counts as inactive or inconclusive. Potency is read from the fitted curve at half-maximal effect.

SMILES	ClpP mod	TDP1 block	TDP1 cell noCPT	DT40 TDP1 CPT
COc1ccc(C2SCC(=O)Nc3c2c(=O)[nH]n3C2CCCCCC2)cc1OC (configuration not stated)	-1%	2%	u	-27%
O=C(NCc1ccc(Cl)cc1)C(=O)NCC(c1cccnc1)N1CCN(c2ccccc2)CC1 (configuration not stated)	-3%	4%	7.3µM*	9.2µM*
Cc1oc2ccc(O)c(CN3CCCCCC3)c2c1C(=O)Nc1cccc(Cl)c1C	-4%	6%	5.8µM*	3.7µM*
COc1cc([N+](=O)[O-])c2ncccc2c1[N+](=O)[O-]	-1%	x	4.6µM*	2.6µM*
Cc1ccc(C)cc1	x	17%	x	x
C[C@@H]1C[C@@H]2[C@H]([C@H]3C=C(COC(=O)c4ccccc4)[C@@H](O)[C@]4(O)[C@@H](O)C(OC(=O)c5ccccc5)=C[C@@]14C3=O)C2(C)C	x	9%	x	x
O=C1C2CCN(CC2)C1Cc1ccc(OCCOc2ccccc2)cc1 (configuration not stated)	2%	6%	u	29µM*
COc1ccc(OCC(=O)N2CCN(Cc3nc4cc([N+](=O)[O-])ccc4n3C)CC2)cc1	-1%	-2%	u	15µM*
Cc1cccc(-n2c(CC3C(=O)Nc4ccc(C)cc43)nc3ccccc3c2=O)c1 (configuration not stated)	0%	2%	21µM*	u
CCN(CCCl)c1cc(CN(C)C)cc(NC(=O)c2ccc(C(=O)Nc3cc(CN(C)C)cc(N(CC)CCCl)c3)cc2)c1	-4%	x	0.18µM*	0.18µM*
Cc1c(C(=O)OC2CCCCC2)[nH]c2c1C(=O)CC(c1ccccc1)C2 (configuration not stated)	0%	0%	2.1µM*	4.6µM*
O=C1CC2OCC=C3CN4CCC56c7ccccc7N1C5C2C3CC46 (configuration not stated)	x	11%	x	x
CC(=O)N[C@@H]1CCSC1=O	x	8%[21 µM]	x	x
COc1cc(C2c3cc(O)c(OC)cc3CC3C(=O)OCC32)ccc1O (configuration not stated)	-1%	x	3%	18%
Cc1nc2c(-c3ccc(F)cc3)c(C)nn2c(C)c1CCC(=O)N1CCC2(CC1)OCCO2	0%	7%	-13%	1%
O=C(OCc1cc(=O)n2nc(C3CC3)sc2n1)c1ccc(NC(=O)c2ccccc2Cl)cc1	2%	1%	7.3µM*	u
NC(=Nc1ccccc1)NN=Cc1c[nH]c2ccccc12	1%	x	0.92µM*	1µM*
NC(Cc1ccc(F)cc1)c1csc(Nc2ncccn2)n1 (configuration not stated)	0%	x	5.8µM*	7.3µM*
Cc1ccc(-n2c(/C=C/c3ccccc3)nc3ccccc3c2=O)cc1Cl	-1%	5%	23µM*	u
O=C1CC(c2c(F)cccc2Cl)c2c(c3ccccc3oc2=O)O1 (configuration not stated)	4%	6%	2%	1%
CC(C)(C)OOC(=O)c1ccccc1	x	18%	x	x
COc1ccc(C(=O)Oc2cccc3cccnc23)cc1S(=O)(=O)N1CCOCC1	0%	0%	3.3µM*	u
CSCCC(c1nnnn1-c1c(C)cccc1C)N1CCC2(CC1)C(=O)NCN2c1ccccc1 (configuration not stated)	-1%	x	u	23µM*
O=C1NC(=O)C(=Cc2ccc(Sc3ccccc3)o2)C(=O)N1	x	-10%	15µM*	u
Nc1ccc(S(=O)(=O)NCc2ccccc2)cc1	x	6%	u	-17%
SMILES	ClpP mod	TDP1 block	TDP1 cell noCPT	DT40 TDP1 CPT
CCOC(=O)c1ccc2c(c1)N(CC)C(=O)c1ccccc1S2	-5%	x	u	u
CC(=O)CC(c1ccc(O)cc1)c1c(O)c2ccccc2oc1=O (configuration not stated)	x	4%	x	x
C=C1C(=O)O[C@@H]2C[C@@H](C)[C@@H]3C=CC(=O)[C@@]3(C)[C@@H](OC(=O)CC(=O)O[C@H]3[C@@H]4C(=C)C(=O)O[C@@H]4C[C@@H](C)[C@@H]4C=CC(=O)[C@]43C)[C@H]12	2%	2%	0.073µM*	0.058µM*
COc1ccc(Cn2c(N)c(C(=O)NCc3ccco3)c3nc4ccccc4nc32)cc1OC	32µM*	0%	6.5µM*	6.5µM*
[Hg+][c]1ccccc1	-3%	11%	0.1µM*	0.089µM*
COc1ccc(C(CNC(=O)Cc2ccc(Cl)c(Cl)c2)N(C)C)cc1 (configuration not stated)	1%	0%	u	u
CCN(Cc1ccc(Cl)nc1)/C(=C/[N+](=O)[O-])NC	x	x	-17%	15%
Cc1cc(C=C2C(=O)NC(=S)NC2=O)c(C)n1C1CCCC1	x	2%	u	15µM*
CCOC(=O)[C@]12Cc3cc(Cl)ccc3[C@H]1N(C1CCCCC1)C(=O)c1cc(OC)ccc12	-1%	x	0.52µM*	0.52µM*
COc1ccc(-n2c(-c3ccccc3F)nc3ccccc3c2=O)cc1	-1%	x	21µM*	u
O=C(O)[C@@H](O)[C@H](O)C(=O)O	0%	x	-4%	-26%
CCOc1ccc(C2c3c(-c4ccccc4O)n[nH]c3C(=O)N2Cc2ccncc2)cc1 (configuration not stated)	-1%	9%	5.2µM*	7.3µM*
Cc1ccccc1-n1c(/C=C/c2c(C)[nH]c3ccccc23)nc2ccccc2c1=O	-1%	6%[12.3 µM]	1.8µM*	2.1µM*
OCC1OC(n2cnc3cc(Cl)c(Cl)cc32)C(O)C1O (configuration not stated)	-2%	7%	u	15µM*!
CCOC(=O)c1ccc(NC(=O)c2cccn(Cc3ccccc3F)c2=O)cc1	57%	1%	21µM*	u
CC(C)(C)c1ccc(O)cc1	x	4%	1%	4%
CSCCC(c1nnnn1C1CCCC1)N1CCC(n2c(=O)[nH]c3ccccc32)CC1 (configuration not stated)	2%	x	23µM*	u

Screening results from PubChem.
